# Values joined by “and” are separate entries in the source; they are usually repeats but may differ in a detail not shown here. Equal values may be shown once. Among all 5,500 compounds or so, about 2,000 (36%) were called active. Another 18% or so got no clear call; they are omitted. Some of the results follow. Unmarked numbers belong to inactive results. No stated cut-off is given here; in the data, active means normalized growth mostly below about 0.91 (no sharp cut-off); inconclusive means no clear call, values can overlap the other calls; inactive means mostly above about 0.92.
# Experiment: chemical genetic growth profiling, strain panel (AID 1159580);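 further: tested at 20 µM; growth read once vehicle control cultures reached saturation at 30 °C; 1 = growth at the plate median or of vehicle wells; lower values mean less growth of the strain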
# Details: S. cerevisiae deletion strains, growth OD
smiles,measurement,setting,value
CN(C)C(=O)C(CCN1CCC(O)(c2ccc(Cl)cc2)CC1)(c1ccccc1)c1ccccc1,normalized growth,"locus YAL013W, strain DEP1, hits give low values",1.01
same,normalized growth,"locus YAL021C, strain ccr4, hits give low values",0.984
same,normalized growth,"locus YAL026C, strain drs2, hits give low values",0.999
same,normalized growth,"locus YAL030W, strain snc1, hits give low values",1
same,normalized growth,"locus YAL040C, strain CLN3, hits give low values",0.979
same,normalized growth,"locus YBL061C, strain skt5, hits give low values",0.99
same,normalized growth,"locus YBR009C, strain hhf1, hits give low values",0.993
same,normalized growth,"locus YBR021W, strain FUR4, hits give low values",0.977
same,normalized growth,"locus YBR023C, strain chs3, hits give low values",1.01
same,normalized growth,"locus YBR171W, strain sec66, hits give low values",0.988
same,normalized growth,"locus YBR229C, strain ROT2, hits give low values",0.997
same,normalized growth,"locus YBR231C, strain swc5, hits give low values",0.965
same,normalized growth,"locus YBR279W, strain paf1, hits give low values",0.995
same,normalized growth,"locus YCL011C, strain gbp2, hits give low values",0.989
same,normalized growth,"locus YCL016C, strain dcc1, hits give low values",0.994
same,normalized growth,"locus YCL029C, strain bik1, hits give low values",1.03
same,normalized growth,"locus YCL061C, strain MRC1 (second series), hits give low values",0.996
same,normalized growth,"locus YCL061C, strain MRC1, hits give low values",0.988
same,normalized growth,"locus YCL069W, strain vba3, hits give low values",0.991
same,normalized growth,"locus YCR088W, strain abp1, hits give low values",1
same,normalized growth,"locus YDL005C, strain med2, hits give low values",0.988
same,normalized growth,"locus YDL035C, strain GPR1, hits give low values",0.965
same,normalized growth,"locus YDL040C, strain nat1, hits give low values",0.994
same,normalized growth,"locus YDL074C, strain BRE1, hits give low values",0.979
same,normalized growth,"locus YDL101C, strain DUN1, hits give low values",1
same,normalized growth,"locus YDL134C, strain PPH21, hits give low values",1.01
same,normalized growth,"locus YDL185W, strain tfp1, hits give low values",1.02
same,normalized growth,"locus YDL192W, strain arf1, hits give low values",1.02
same,normalized growth,"locus YDR001C, strain nth1, hits give low values",1
same,normalized growth,"locus YDR069C, strain doa4, hits give low values",1
same,normalized growth,"locus YDR101C, strain arx1, hits give low values",1.01
same,normalized growth,"locus YDR137W, strain rgp1, hits give low values",1.11
same,normalized growth,"locus YDR150W, strain NUM1, hits give low values",1.01 and 0.999
same,normalized growth,"locus YDR159W, strain sac3, hits give low values",0.999
same,normalized growth,"locus YDR162C, strain NBP2, hits give low values",1
same,normalized growth,"locus YDR195W, strain ref2",0.949
same,normalized growth,"locus YDR297W, strain sur2, hits give low values",1
same,normalized growth,"locus YDR318W, strain mcm21, hits give low values",1.01
same,normalized growth,"locus YDR334W, strain swr1, hits give low values",1.01
same,normalized growth,"locus YDR335W, strain msn5, hits give low values",1
same,normalized growth,"locus YDR363W, strain ESC2, hits give low values",0.967
same,normalized growth,"locus YDR388W, hits give low values",1.02
same,normalized growth,"locus YDR392W, strain spt3, hits give low values",0.797
same,normalized growth,"locus YDR502C, strain sam2, hits give low values",1.01
same,normalized growth,"locus YEL003W, strain gim4, hits give low values",0.993
same,normalized growth,"locus YEL037C, strain rad23, hits give low values",1
same,normalized growth,"locus YEL061C, strain CIN8 (second series), hits give low values",1.01
same,normalized growth,"locus YEL061C, strain CIN8, hits give low values",1
same,normalized growth,"locus YER002W, strain NOP16, hits give low values",1.01
same,normalized growth,"locus YER015W, strain faa2, hits give low values",0.967
same,normalized growth,"locus YER016W, strain bim1, hits give low values",0.996
same,normalized growth,"locus YER110C, hits give low values",1.02
same,normalized growth,"locus YER111C, strain swi4, hits give low values",0.98
same,normalized growth,"locus YER155C, strain BEM2 (second series), hits give low values",0.843 (active)
same,normalized growth,"locus YER155C, strain BEM2, hits give low values",1.01
same,normalized growth,"locus YER167W, strain BCK2, hits give low values",0.981
same,normalized growth,"locus YFR010W, strain ubp6, hits give low values",0.988
same,normalized growth,"locus YGL078C, strain dbp3, hits give low values",1.01
same,normalized growth,"locus YGL086W, strain mad1, hits give low values",0.989
same,normalized growth,"locus YGL167C, strain pmr1, hits give low values",0.99
same,normalized growth,"locus YGL173C, strain kem1, hits give low values",0.981
same,normalized growth,"locus YGL227W, strain vid30, hits give low values",1
same,normalized growth,"locus YGL240W, strain doc1, hits give low values",0.956
same,normalized growth,"locus YGL248W, strain PDE1, hits give low values",1
same,normalized growth,"locus YGL253W, strain hxk2, hits give low values",1.02
same,normalized growth,"locus YGR078C, strain PAC10, hits give low values",1 and 0.987
same,normalized growth,"locus YGR135W, strain pre9, hits give low values",1.01
same,normalized growth,"locus YGR229C, strain SMI1, hits give low values",1.01
same,normalized growth,"locus YGR252W, strain gcn5, hits give low values",0.871
same,normalized growth,"locus YHR013C, strain ard1, hits give low values",0.955
same,normalized growth,"locus YHR027C, strain rpn1, hits give low values",0.999
same,normalized growth,"locus YHR030C, strain SLT2, hits give low values",1.01 and 0.969
same,normalized growth,"locus YHR079C, strain IRE1 (second series), hits give low values",1.02
same,normalized growth,"locus YHR079C, strain IRE1, hits give low values",0.987
same,normalized growth,"locus YHR094C, strain hxt1, hits give low values",1.01
same,normalized growth,"locus YHR129C, strain ARP1, hits give low values",1
same,normalized growth,"locus YHR142W, strain chs7, hits give low values",1.01
same,normalized growth,"locus YHR200W, strain rpn10, hits give low values",0.997
same,normalized growth,"locus YIL066C, strain RNR3, hits give low values",1
same,normalized growth,"locus YIL073C, strain SPO22, hits give low values",1.05
same,normalized growth,"locus YIL125W, strain kgd1, hits give low values",1.01
same,normalized growth,"locus YIR030C, strain dcg1, hits give low values",1.02
same,normalized growth,"locus YJL092W, strain hpr5, hits give low values",0.994
same,normalized growth,"locus YJL095W, strain BCK1 (second series), hits give low values",0.993
same,normalized growth,"locus YJL095W, strain BCK1, hits give low values",1 and 0.99
same,normalized growth,"locus YJL115W, strain asf1, hits give low values",0.978
same,normalized growth,"locus YJL129C, strain trk1, hits give low values",0.941
same,normalized growth,"locus YJL134W, strain LCB3, hits give low values",1.01
same,normalized growth,"locus YJL154C, strain vps35, hits give low values",0.998
same,normalized growth,"locus YJL164C, strain tpk1, hits give low values",0.994
same,normalized growth,"locus YJL166W, strain qcr8, hits give low values",0.967
same,normalized growth,"locus YJL168C, strain set2, hits give low values",1.01
same,normalized growth,"locus YJL187C, strain SWE1 (second series), hits give low values",1.02
same,normalized growth,"locus YJR043C, strain POL32, hits give low values",0.986
same,normalized growth,"locus YJR066W, strain TOR1, hits give low values",0.928

# Source: PubChem BioAssay AID1159580 (chemical genetic matrix, 2015)
